In PubChem BioAssay (Tox21):
Records with an inconclusive call do not appear. Unmarked numbers belong to inactive results. Active and inactive are the calls of the source. Calls follow the shape of the dose curve; as a rule, active = well fitted cell-killing curve with a large enough effect in the repeat runs; inconclusive = weak or mixed curves, or effect the other way; inactive = flat fitted curve, though single readings scatter.
% is scaled to controls: 0 for no effect and ±100 for the full control effect.

Test: cAMP Responsive Elements (CRE) small molecule agonists, cell-based qHTS assay: qHTS cell viability counter screen (AID 2060914); also: nearly all actives have a fitted effect of over 50% in size
Conditions: CRE-bla HEK293T viability, CellTiter-Glo luminescence, 5 h; series mostly up to 92.4 µM; activity change, negative = cytotoxicity: at the top concentration
In short: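 CRE-bla HEK293T cells in 10% dialyzed FBS medium were exposed to compounds for 3 h at 37C after 18 h plating. CellTiter-Glo was then added in the same wells, and luminescence was read after 30 min at room temperature.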
In the case of `CC(C)=CC1C(C(=O)OC(C#N)c2cccc(Oc3ccccc3)c2)C1(C)C` (stereo unspecified), the “activity change, negative = cytotoxicity” value is reported as -17.6%. For `C=CC(=O)OCC(CC)CCCC` (stereo unspecified), the Potency was “inactive”. For `NCCCNCCCN`, the “activity change, negative = cytotoxicity” value was -1.76%. With `CC(C)(O)c1cnn2c(-c3ccc(F)c(-c4c(F)cccc4C#N)c3)cnc2n1` the “activity change, negative = cytotoxicity” value was 7.87%. In the case of `CCCCSP(=O)(SCCCC)SCCCC`, the Potency is reported as “inactive”. For `COC(=O)c1cncn1C(C)c1ccccc1` (stereo unspecified), the “activity change, negative = cytotoxicity” value was -7.65% [at 42.5 µM]. In the case of `CCn1cc[n+](C)c1`, the Potency is reported as “inactive”. In the case of `O=C1C[C@@H]2OCC=C3CN4CC[C@]56c7ccccc7N1[C@H]5[C@H]2[C@H]3C[C@H]46`, the “activity change, negative = cytotoxicity” value is reported as 2.89% [at 42.5 µM]. In the case of `C[C@H]1CCC[C@H](O)CCCCCc2cc(O)cc(O)c2C(=O)O1`, the “activity change, negative = cytotoxicity” value is reported as -0.423%. For `CC(C)OC(=O)Nc1ccccc1`, the Potency was “inactive”. In the case of `[Cl][Sn]([Cl])([Cl])[Cl]`, the “activity change, negative = cytotoxicity” value is reported as 0.617%. In the case of `BrCBr`, the “activity change, negative = cytotoxicity” value is reported as -0.415%. In the case of `CCN(N=O)C(N)=O`, the Potency is reported as “inactive”. With `CC(=O)NC1CCSC1=O` (stereo unspecified) the “activity change, negative = cytotoxicity” value was 2.14% [at 42.5 µM]. With `C[N+]1(CCF)[C@@H]2CC[C@H]1CC(OC(=O)C(O)(c1ccccc1)c1ccccc1)C2` (stereo partly specified) the “activity change, negative = cytotoxicity” value was 6.21% [at 42.5 µM]. With `CNC(=O)/C=C(\C)OP(=O)(OC)OC` the “activity change, negative = cytotoxicity” value was 15.8%. In the case of `Clc1nc(Cl)nc(Cl)n1`, the Potency is reported as “inactive”. In the case of `CCCCCCCCCCCCCCC(Br)C(=O)O` (stereo unspecified), the “activity change, negative = cytotoxicity” value is reported as 2.61%. For `COP(=O)(OC)C(O)C(Cl)(Cl)Cl` (stereo unspecified), the Potency was “inactive”. In the case of `Nc1ccc(Cc2ccc(N)c(Cl)c2)cc1Cl`, the “activity change, negative = cytotoxicity” value is reported as -1.37%. In the case of `CCc1cccc(C)c1N(C(=O)CCl)[C@@H](C)COC`, the “activity change, negative = cytotoxicity” value is reported as -14.6%. In the case of `Cc1cc(-c2cc(C)c(N)c(C)c2)cc(C)c1N`, the Potency is reported as “inactive”. In the case of `CCCC(C)C1(CC)C(=O)N=C(S)NC1=O` (stereo unspecified), the “activity change, negative = cytotoxicity” value is reported as -7.14% [at 42.5 µM]. With `ClC(Cl)(Cl)Br` the Potency was “inactive”. For `C=CCBr`, the “activity change, negative = cytotoxicity” value was 15%. For `CC(C)[C@@H](C(=O)O[C@@H](C#N)c1cccc(Oc2ccccc2)c1)c1ccc(Cl)cc1`, the Potency was “inactive”.
